# TDP1 cell CPT: growth inhibition of DT40 Tdp1-/-;hTDP1 cells with camptothecin (screen for TDP1 inhibitors). chicken DT40 Tdp1-/-;hTDP1 cells + 20 nM CPT, ATP luminescence, 48 h. Potency, µM (series often up to 46.2 µM), without a hit: at the top dose activity change, negative = growth inhibition, usual class: inhibitors. 12% of 420,000 active. AID 686979; further: potency means the concentration at half of the fitted maximal effect; nearly all actives have a fitted effect of over 55% in size
#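 Chicken DT40 Tdp1-/- cells complemented with human TDP1, 400 cells/well, exposed to compounds plus 20 nM camptothecin for at least 48 h at 37 C; viability read as ATP content by CellTiter-Glo luminescence.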
# HT1080NT lethal: kills 2HG-producing HT-1080-NT fibrosarcoma cells. HT-1080-NT fibrosarcoma viability, CellTiter-Glo ATP luminescence, 48 h. Potency, µM (titrated, usually from 46.1 µM), for the others: top-dose activity, negative = less viability, most hits filed as cytotoxic. 1.6% of 360,000 active;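 further: NT is the 2HG producing partner of a matched IDH1 knockdown line; potency means the concentration at half of the fitted maximal effect; 0% = DMSO-treated cells and -100% = media-only wells without cells; nearly all actives have a fitted effect of over 55% in size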
#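 Viability by CellTiter-Glo luminescence after 48 h compound exposure at 37C of HT-1080-NT cells (750/well, RPMI, 5% FBS). % activity scaled between DMSO wells and medium-only wells, then curve-fitted and categorized by curve class.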
# ELG1 repair inh: inhibitors of ELG1-dependent DNA repair in HEK293T cells | Potency, µM (series often up to 46.1 µM), for inactives: top-dose activity change, negative = inhibition, hits mostly inhibitors | 2.3% of 330,000 active | HEK293T ELG1-luciferase reporter, luminescence, 16 h; DNA damage induced by 5-fluorouridine; further: potency means the concentration at half of the fitted maximal effect; nearly all actives have a fitted effect of over 55% in size
#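 Cells (2,000 per well) received 5-fluorouridine plus test compound or DMSO and were incubated 16 hr at 37 °C, 5% CO2. Luciferase activity was read by luminescence 30 min after ONE-Glo addition; signal suppression marked inhibition of damage-induced ELG1 function.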
# HT1080 IDH1KD tx: toxicity to HT-1080 IDH1 knockdown cells (counter line) | Potency, µM (top dose mostly 46.1 µM), for the others: at the top dose activity, negative = toxicity, hits mostly cytotoxic | HT-1080 IDH1 knockdown viability, ATP luminescence, 48 h | 2% of 360,000 active;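 further: potency means the concentration at half of the fitted maximal effect; 0% = DMSO wells and -100% = cell-free medium wells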
#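 CellTiter-Glo luminescence after 48 h compound exposure at 37 degrees C of IDH1-knockdown HT-1080 cells in 5% FBS RPMI. %Activity scaled between DMSO wells and cell-free media wells, with curves fitted and assigned curve classes.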
# TDP1 cell noCPT: qHTS for Inhibitors of human tyrosyl-DNA phosphodiesterase 1 (TDP1): qHTS in cells in absence of CPT; DT40 Tdp1-/- hTDP1 cells, no CPT, ATP luminescence, 48 h; AID 686978, 2013; Potency, µM (doses to about 46.2 µM), for the others: top-dose activity change, negative = growth inhibition, hits mostly inhibitors; 15% of 420,000 active; further: potency means the concentration at half of the fitted maximal effect; nearly all actives have a fitted effect of over 55% in size
#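 Readout: luminescence from CellTiter-Glo after 30 min in the dark at RT. Cells: DT40 Tdp1-/- with stable hTDP1, 400/well. Exposure: compounds alone, ≥48 hr, 37 °C.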
# IL-1B inflam inh: inhibitors of inflammasome signaling (IL-1 beta secretion) | THP-1 LPS/ATP IL-1B secretion, AlphaLISA, 16 h; hits give low values | activity change, % at 57.5 µM | 4.7% of 360,000 active | AID 743279; in the data active means activity change below about -50%; inconclusive means mostly about -30% to -49%
#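 THP-1 cells pretreated 1 hr with compounds (up to 57.5 uM final), then stimulated with LPS (250 ng/mL final) plus ATP (1.25 mM final); secreted IL-1B measured by AlphaLISA after 16 hr, decreased signal indicating inhibition.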
# * marks the source's active call; other numbers are inactive results; ? = inconclusive; . = no result shown; [ ] = remark or other dose. Most compounds without a hit are left out; they make up all but 19% or so of the library. Unless noted, the call rests on the fitted dose curve; in most records, active means well fitted curve in the direction sought with a large enough effect; inconclusive means small, poorly fitted or top-dose-only effect, or another doubt; inactive means no such curve, though single readings can be large; an effect the other way counts as inactive or inconclusive. Unless noted, on the % scale 0 is the no-effect control and ±100 the full control effect.
SMILES,TDP1 cell CPT,HT1080NT lethal,ELG1 repair inh,HT1080 IDH1KD tx,TDP1 cell noCPT,IL-1B inflam inh
CCn1c(=O)c2cc(C(=O)N(CCCOC(C)C)Cc3ccco3)sc2c2ccccc21,?,.,.,.,21µM*,.
CCOc1ccc2nc(/N=C/c3c(C)[nH]n(-c4ccc(C)cc4)c3=O)sc2c1,16µM*,?,?,?,?,-6
C=CCN(CC=C)Cc1cc(=O)oc2cc(C)cc(C)c12,?,-4%,.,-10%,?,25
Cn1ncc(N=Cc2ccccc2)c1C(=O)Nc1cccc(Cl)c1,?,5%,?,1%,18µM*,4
C1NNCC12CNNC2,19%,?,.,0%,-7%,.
Cc1ccc(C)c2sc(N3CCN(C(=O)c4ccc([N+](=O)[O-])o4)CC3)nc12,8.2µM*,?,4%,?,?,-103*
Cn1c2ccccc2c(=O)c2ccc(C#Cc3ccc(N)cc3)cc21,?,?,-35%,?,16µM*,-28
CC(C(=O)Nc1cc(C(F)(F)F)ccc1Cl)n1nnc2sc3c(c2c1=O)CCCC3 (stereo not drawn),23µM*,.,.,.,16µM*,.
O=c1c2ccccc2nc(-c2ccccc2)n1O,2.1µM*,-1%,.,-6%,-2%,0
CCOC(=O)CC(NS(=O)(=O)c1ccc2[nH]c(=O)sc2c1)c1ccc(C)cc1 (stereo not drawn),-10%,-8%,-15%,-2%,-7%,63
COc1ccc(NC(=O)c2cc(-c3cc(Cl)ccc3OC)n[nH]2)cc1OC,21µM*,?,.,?,?,-65*
CCCCC(c1nc2ccccc2[nH]1)n1c(-c2ccccc2)nc2cc(C)c(C)cc21 (stereo not drawn),15µM*,20%,.,18%,23µM*,0
Cn1ncc(Cl)c1C(=O)Nc1ccc(CN2CCCCC2)cc1,-9%,1%,4%,1%,3%,8
O=C(CCS(=O)(=O)c1ccccc1)N(Cc1cccnc1)c1nc2c(Cl)cccc2s1,5.2µM*,.,.,.,5.2µM*,.
CC1(C(=O)NCc2cccc3ccccc23)CCN1Cc1cc2ccccc2o1 (stereo not drawn),?,?,.,?,?,-16
S=C1NC2=C(CCC/C2=C\c2ccccc2)C(c2ccccc2)N1 (stereo not drawn),?,4%,8%,3%,15µM*,-1
COc1ccc(S(=O)(=O)N2CCC(c3nc4ccccc4[nH]3)CC2)cc1,?,-14%,?,-20%,10µM*,-16
Nc1ccc2c(c1)[nH]c(=O)c1ccccc12,?,-2%,.,?,?,-75*
Cc1cc(C)nc(/N=C(\N)Nc2ccc(S(=O)(=O)O)cc2)n1,0%,13%,7%,6%,8%,34
O=C(Nc1cccc(-c2nc3ncccc3o2)c1)c1sc2ccccc2c1Cl,10µM*,13%,15%,10%,?,5
COc1cc(CN2CCC3(CCC(CNC(=O)c4ccco4)O3)CC2)ccc1O (stereo not drawn),12%,.,.,.,-3%,.
COC(=O)[C@@]1(Cc2ccccc2)[C@H]2C(=O)N(C)C(=O)[C@H]2[C@H]2CN=C(SCc3ccc(Cl)cc3)N21,13µM*,-9%,-2%,-3%,12µM*,0
CCN(CC)c1ccc(C=Nc2ccccc2)c(O)c1,?,0%,-2%,-3%,?,27
Cc1ccc(C)c(OCCn2cc(C(=O)c3ccco3)c3ccccc32)c1,21µM*,.,.,.,13µM*,.
CC(Sc1ncnc2c1cnn2-c1ccccc1)C(=O)NCC1CCCO1 (stereo not drawn),-22%,3%,8%,-14%,-6%,11
SMILES,TDP1 cell CPT,HT1080NT lethal,ELG1 repair inh,HT1080 IDH1KD tx,TDP1 cell noCPT,IL-1B inflam inh
O=C(CN1CCN(C(=O)C2CCN(C(=O)/C=C/c3ccccc3)CC2)CC1)Nc1ccc(F)cc1,?,5%,.,-2%,?,-83*
Nc1c(-c2nc(-c3ccc4c(c3)OCO4)cs2)c2ccccn2c1C(=O)c1ccccc1,-23%,.,.,.,?,.
COc1ccccc1C(=O)Nc1ccnn1C1CCN(C/C=C/c2ccccc2)CC1,23µM*,-3%,-5%,3%,?,-19
COc1cccc(C2C=C(c3ccc(C)cc3)Nc3c(C(=O)Nc4ccc(F)cc4)cnn32)c1OC (stereo not drawn),?,.,.,.,18µM*,.
CCN1C(=O)[C@H]2[C@H]3CN=C(SCC4CC4)N3[C@@](Cc3ccccc3)(C(=O)OC)[C@H]2C1=O,-27%,-6%,6%,-7%,?,-19
COc1ccc(-c2cnnc(N/N=C/c3ccc(O)c(O)c3)n2)cc1,7.3µM*,?,-24%,?,9.2µM*,-5
COC(=O)c1c(NC(=O)CCCOc2cccc(C)c2)sc2c1CCC2,-8%,.,.,.,-4%,.
Clc1cccc(-c2nnc3sc(-c4ccc5c(c4)OCO5)nn23)c1,.,.,6%,.,.,.
CC1COCC(C)N1C1=C(Cl)C(=O)c2ccccc2C1=O (stereo not drawn),0.65µM*,-26%,.,18µM*,1.5µM*,?
CC(=O)c1[nH]c(C)c(C(=O)N2CCCC(Nc3cccc(F)c3)C2)c1C (stereo not drawn),6%,-5%,?,11%,17%,15
CC(=O)Oc1ccc2ccccc2c1C(NC(=O)C(C)C)c1cccc([N+](=O)[O-])c1 (stereo not drawn),?,?,?,0%,?,-74*
Cc1cccc(C(C)C)c1NC(=O)c1ccc(CN(c2ccccc2)S(=O)(=O)c2ccccc2)cc1,-27%,13%,?,2%,?,31
CC(NC(=O)c1ccncc1)c1ccc(Br)cc1 (stereo not drawn),-27%,-2%,.,-4%,?,-9
CCOC(=S)SCc1cn2ccccc2n1,0%,-2%,20%,-20%,-14%,?
Cc1ccc(C)c(CN2C[C@H](Sc3nc4ccccc4[nH]3)C[C@H]2C(=O)N2CCCN(C)CC2)c1,19%[9.04 µM],.,.,.,-10%,.
O=C(NCc1cccs1)C1CC(c2ccc(Cl)cc2)=NO1 (stereo not drawn),13µM*,-22%,?,?,12µM*,4
COc1cc2c(C#N)c(N3CCCCC3)nc(N)c2c(N)n1,9.2µM*,?,?,?,13µM*,?

# Compound activity (PubChem BioAssay)
